Results reported in PubChem BioAssay (NCATS).
Inconclusive results are not listed. The source made the active and inactive calls. Calls follow the shape of the dose curve; as a rule, active = well fitted curve in the direction sought with a large enough effect; inconclusive = small, poorly fitted or top-dose-only effect, or another doubt; inactive = no such curve, though single readings can be large; an effect the other way counts as inactive or inconclusive. Where a SMILES comes first, the peptide text is derived from it. The star is where a group is joined. Hexanoyl = CCCCCC(=O)*

Key:
[1] = target: Glutathione peroxidase 1 (Homo sapiens) (UniProt P07203); assay: Primary qHTS Assay for Inhibitors of Recombinant Selenoprotein Glutathione Peroxidase 1 (GPX1) (AID 1845191); also: nearly all actives have a fitted effect of over 65% in size; as to activity, negative = inhibition: % is scaled to controls: 0 for no effect and ±100 for the full control effect
Glutathione peroxidase 1 (Homo sapiens), sequence (P07203 whole entry, looked up): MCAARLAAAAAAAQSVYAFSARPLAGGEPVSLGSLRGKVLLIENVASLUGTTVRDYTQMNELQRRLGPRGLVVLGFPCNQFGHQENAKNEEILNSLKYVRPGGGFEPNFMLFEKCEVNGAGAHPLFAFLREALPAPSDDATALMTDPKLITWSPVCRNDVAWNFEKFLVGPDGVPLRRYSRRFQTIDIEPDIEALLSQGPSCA
Summary of the method: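 GR-coupled assay: compounds preincubated 30 min at room temperature with GPX1, then reaction started with CHP; final 10 nM GPX1, 1 mM GSH, 0.5 mM CHP, 0.5 mM NADPH, 100 nM GR, 0.01% BSA, pH 7.5 Tris buffer. NADPH fluorescence (340/450 nm) read at 0 and 15 min.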

[2] = target: Phospholipid hydroperoxide glutathione peroxidase GPX4 (Homo sapiens) (UniProt P36969); assay: Primary qHTS Assay for Inhibitors of Recombinant Selenoprotein Glutathione Peroxidase 4 (GPX4) (AID 1845192); also: nearly all actives have a fitted effect of over 65% in size; as to activity change, negative = inhibition: series mostly up to about 50 µM; % is scaled to controls: 0 for no effect and ±100 for the full control effect
Phospholipid hydroperoxide glutathione peroxidase GPX4 (Homo sapiens), sequence (P36969 whole entry, looked up): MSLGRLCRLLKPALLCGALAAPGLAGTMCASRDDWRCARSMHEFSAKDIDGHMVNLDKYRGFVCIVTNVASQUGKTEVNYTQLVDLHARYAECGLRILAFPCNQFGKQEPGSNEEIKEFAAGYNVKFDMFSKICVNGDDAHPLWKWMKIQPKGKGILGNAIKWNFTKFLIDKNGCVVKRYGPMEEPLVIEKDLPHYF
Summary of the method: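 GR-coupled assay: recombinant GPX4 preincubated 30 min with compound at room temperature; final 200 nM GPX4, 1 mM GSH, 0.5 mM cumene hydroperoxide, 0.5 mM NADPH, 100 nM GR, 0.01% BSA, pH 7.5 Tris. NADPH fluorescence (340/450 nm) read at 0 and 15 min.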

[3] = target: Luciferin 4-monooxygenase (Photinus pyralis) (UniProt P08659); assay: Primary firefly luciferase (FLuc) qHTS assay for identification of artifact compounds. (AID 1845220); also: nearly all actives have a fitted effect of over 60% in size;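 as to activity change, negative = inhibition: series mostly up to about 54 µM; plate controls were DMSO vehicle for no effect and no enzyme for full effect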
Summary of the method: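 Titrated compounds were incubated 15 min at RT, protected from light, with luciferin and ATP at 10 uM; reaction started with 10 nM FLuc, luminescence imaged at 5 min, and concentration-response fitted by Hill equation.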

[4] = Primary fluorescence-based thiol-reactive (MSTI) qHTS assay for identification of artifact compounds. (AID 1845221);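 also: series mostly up to about 54 µM; thiol-reactive compounds lower the probe fluorescence signal; nearly all actives have a fitted effect of over 65% in size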
Summary of the method: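 In PBS pH 7.4 with 2% DMSO, each compound met 4 uM MSTI for one hour at ambient temperature, shielded from light, before fluorescence detection.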

[5] = system: Nanoluciferase (engineered Oplophorus gracilirostris luciferase); assay: Primary Nanoluciferase (NLuc) qHTS assay for identification of artifact compounds. (AID 1845222);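 also: NLuc secreted into diluted conditioned medium of S16 cells; series mostly up to about 54 µM; 0% = DMSO and -100% = no enzyme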
Summary of the method: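 qHTS format, against NLuc in S16 cell-conditioned medium. Nano-Glo substrate 1:100 was added after 15 min at room temperature. Luminescence was taken after a further 5 min.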

[6] = Primary redox qHTS assay for identification of artifact compounds. (AID 1845223);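 also: 0% = DMSO and 100% = reference compound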
Summary of the method: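 Amplex Red (25 uM) and HRP (250 mU/mL) in HBSS, with compounds for 15 min, then 250 uM DTT for 30 min, room temperature, dark. Fluorescence 525/598 nm read; normalized to DMSO and 10 uM DA3003; Hill fit.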

C[C@H]1/C=C/C=C/C=C/C=C/C=C/[C@@H](O)[C@H](C(=O)O)[C@H](O)C[C@H](O)CCC[C@H](O)C[C@H](O)C[C@H](O)[C@@H](C)C(=O)O[C@@H]1C
inactive: Potency [1] | Potency [2] | Potency [3] | Potency [4] | Potency [5] | Potency [6]

COc1ccc(C2(O)c3ccccc3NC(=O)C2OC)cc1 (centres undefined)
inactive: Potency [1] | Potency [2] | Potency [3] | Potency [4] | Potency [5] | Potency [6]

CCC(C)C(=O)O[C@H]1[C@@H](O[C@H]2O[C@H](CO)[C@@H](O)[C@H](O)[C@H]2O)O[C@H](CO)[C@@H](O)[C@@H]1O (some centres undefined)
inactive: Potency [1] | Potency [2] | Potency [3] | Potency [4] | Potency [5] | Potency [6]

CSCC[C@H](NC(=O)[C@H](CO)NC(=O)[C@H](CCC(=O)O)NC(C)=O)C(=O)N[C@H](C=O)CC(=O)O (Ac-ESMD-aldehyde)
inactive: Potency [1] | Potency [2] | activity change, negative = inhibition [3] -5.86% [at 11.6 µM] | activity change, negative = thiol reactive [4] 10.4% [at 11.5 µM] | activity, negative = inhibition [5] 3.03% [at 11.6 µM] | redox activity (% of DA3003) [6] -1.61% [at 11.5 µM]

O=C(O)c1ccnc2cc(C(OCC3CCC(F)(F)CC3)c3ccccc3Cl)[nH]c12 (centres undefined)
inactive: Potency [1] | Potency [2] | Potency [3] | Potency [4] | Potency [5] | Potency [6]

Cc1occc(=O)c1O[C@@H]1O[C@H](CO[C@@H]2OC[C@](O)(CO)[C@H]2O)[C@@H](O)[C@H](O)[C@H]1O
inactive: Potency [1] | Potency [2] | Potency [3] | Potency [4] | Potency [5] | Potency [6]

CSCC1OC(n2cnc3c(N)ncnc32)C(O)C1O (centres undefined)
inactive: Potency [1] | Potency [2] | Potency [3] | Potency [4] | Potency [5] | Potency [6]

COc1cnc(-c2ccc(Cn3c(CC(C)(C)C(=O)O)c(SC(C)(C)C)c4cc(OC[C@@H]5Cc6ccccc6N5C(C)=O)ccc43)cc2)nc1
inactive: Potency [1] | Potency [2] | Potency [3] | Potency [4] | Potency [5] | Potency [6]

CC(=O)OCC1=C[C@@H]2OC(=O)C3=CO[C@@H](O[C@@H]4O[C@H](CO)[C@@H](O)[C@H](O)[C@H]4O)[C@H]1[C@@H]32
inactive: Potency [1] | Potency [2] | Potency [3] | Potency [4] | Potency [5] | Potency [6]

Cc1occc(=O)c1O[C@@H]1O[C@H](CO)[C@@H](O)[C@H](O)[C@H]1O
inactive: Potency [1] | Potency [2] | Potency [3] | Potency [4] | Potency [5] | Potency [6]

O=C(O)CCc1c(C(=O)O)[nH]c2cc(Cl)cc(Cl)c12
inactive: Potency [1] | Potency [2] | Potency [3] | Potency [4] | Potency [5] | Potency [6]

CCCCCC(=O)N1CCC[C@H]1C(=O)N[C@@H](Cc1ccc(O)cc1)C(=O)OC (Hexanoyl-Pro-Tyr-OMe)
inactive: Potency [1] | Potency [2] | Potency [3] | Potency [4] | Potency [5] | Potency [6]

C=C1CC2C3(C)C(O)CC(=O)C(C)(C)C3C(O)C(OC(C)=O)C2(C)C2C(=O)OC(C)(C(=O)OC)C(=O)C12C (centres undefined)
inactive: Potency [1] | Potency [2] | Potency [3] | Potency [4] | Potency [5] | Potency [6]

COC(=O)Cn1nc(-c2cccc(OC)c2)c2ccccc21
inactive: Potency [1] | Potency [2] | Potency [3] | Potency [4] | Potency [5] | Potency [6]

C[C@@H]1O[C@@H](O[C@H]2[C@H](OC(=O)[C@]34CCC(C)(C)C[C@H]3C3=CCC5[C@@]6(C)CC[C@H](O[C@@H]7O[C@H](CO[C@@H]8OC[C@H](O)[C@H](O)[C@H]8O)[C@@H](O)[C@H](O)[C@H]7O)C(C)(C)C6CC[C@@]5(C)[C@]3(C)C[C@H]4O)OC[C@@H](O)[C@@H]2O)[C@H](O)[C@H](O[C@@H]2OC[C@](O)(CO)[C@H]2O)[C@H]1O[C@@H]1OC[C@H](O)[C@H](O[C@@H]2OC[C@@H](O)[C@H](O)[C@H]2O)[C@H]1O (some centres undefined)
inactive: Potency [1] | Potency [2] | activity change, negative = inhibition [3] -1.94% [at 11.6 µM] | activity change, negative = thiol reactive [4] 415% [at 11.5 µM] | activity, negative = inhibition [5] 0.577% [at 11.6 µM] | redox activity (% of DA3003) [6] 19.6% [at 11.5 µM]

COc1ccc(Oc2c(Cl)cnn(C3c4ccccc4-c4ccccc43)c2=O)cc1
inactive: Potency [1] | Potency [2] | Potency [3] | Potency [4] | Potency [5] | Potency [6]

CC1(C)CC[C@]2(C(=O)O)CC[C@]3(C)C(=CCC4[C@@]5(C)C(=O)C[C@H](O)[C@@](C)(CO)C5CC[C@]43C)[C@@H]2C1 (some centres undefined)
inactive: Potency [1] | Potency [2] | Potency [3] | Potency [4] | Potency [5] | Potency [6]

CC1(CO)CCCC2(C)C1C(OC(=O)c1ccccc1)CC1C(=O)OCC12O (centres undefined)
inactive: Potency [1] | Potency [2] | Potency [3] | Potency [4] | Potency [5] | Potency [6]

O=C(OCC1OC(Oc2ccc(O)cc2COC(=O)C2(O)C(O)CCC(=O)C2OC(=O)C2C=CCC2)C(OC(=O)C2C=CCC2)C(O)C1O)C1C=CCC1 (centres undefined)
inactive: Potency [1] | Potency [2] | Potency [3] | Potency [4] | Potency [5] | Potency [6]
